Cruzain inh noDet: blocks cruzain activity in detergent-free assay | P25779 | purified cruzain, Z-FR-AMC fluorescence, no detergent | Potency, µM, for inactives: max response, negative = inhibition, usual class: inhibitors | actives 2.3% (n = 200,000);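 note: plate controls were enzyme without inhibitor for no effect and buffer without enzyme for full effect; nearly all actives have a fitted effect of over 40% in size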
Target sequence (P25779 123-467 limits assumed): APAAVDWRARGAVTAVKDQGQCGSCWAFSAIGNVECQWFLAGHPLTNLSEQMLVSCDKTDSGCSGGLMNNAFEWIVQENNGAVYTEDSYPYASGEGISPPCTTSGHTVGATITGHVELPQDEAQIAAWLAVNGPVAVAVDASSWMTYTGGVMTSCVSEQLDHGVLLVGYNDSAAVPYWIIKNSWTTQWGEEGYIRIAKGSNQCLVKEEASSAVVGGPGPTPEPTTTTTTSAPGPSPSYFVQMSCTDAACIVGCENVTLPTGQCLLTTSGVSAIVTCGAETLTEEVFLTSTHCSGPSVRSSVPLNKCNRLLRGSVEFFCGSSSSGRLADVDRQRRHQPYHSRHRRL
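Detergent-free condition (0.00005% Triton X-100) in acetate buffer pH 5.5 with DTT. 1.5 nM enzyme and compound were pre-mixed 15 min, then 2 uM Z-FR-AMC substrate added; reaction progress from fluorescence change between first and third reads (60 s).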
Cruzain inh Det: cruzain (T. cruzi) inhibition with detergent. Potency, µM, for the others: max response, negative = inhibition, usual class: inhibitors. purified cruzain, Z-FR-AMC fluorescence, 0.01% Triton. actives 0.43% (n = 200,000). P25779;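 note: plate controls were neutral wells for no effect and buffer without enzyme for full effect; nearly all actives have a fitted effect of over 40% in size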
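Z-FR-AMC hydrolysis (2 uM substrate) by cruzain (1.5 nM) monitored kinetically at ex 360/em 450 nm after 15 min room-temperature compound exposure; 0.01% Triton X-100, pH 5.5, 5 mM DTT.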
The depositor's hits bear a star; ? = inconclusive. The list is not random: actives were taken first. Their share in the collection is about 2.5%. Calls come from the whole dose curve; as a rule, active = well fitted curve in the direction sought with a large enough effect; inconclusive = small, poorly fitted or top-dose-only effect, or another doubt; inactive = no such curve, though single readings can be large; an effect the other way counts as inactive or inconclusive. Potency is the fitted concentration of half-maximal effect.

SMILES	Cruzain inh noDet	Cruzain inh Det
O=C(O)CC[C@@]1(c2ccccc2)NC(=O)NC1=O	5%	-1%
Cc1ccc(-n2ncc3c(NCc4ccccc4)ncnc32)cc1	-25%	5%
C#CCSC1=C(C#N)C(c2cccs2)C(C(=O)OCC)=C(C)N1 (configuration not stated)	20µM*	-7%
Cc1nc(C(=O)Nc2cccc(Cl)c2Cl)nn1-c1cc(OC(C)C)c(Cl)cc1Cl	?	-2%
CC(C)(C)OC(=O)N[C@@H](Cc1ccccc1)c1nnc(S(=O)(=O)Cc2ccccc2)o1	32µM*	16µM*
COc1ccc(C2CC(=O)c3cc(-c4nc(-c5cccc([N+](=O)[O-])c5)cs4)c(=O)n(-c4ccccc4)c3C2)cc1 (configuration not stated)	-4%	0%
Cc1cccc(NCCC(=O)c2ccc(Br)cc2)c1	-17%	0%
Cc1nn(-c2ccccn2)c2c1C(c1c(F)cccc1Cl)C1=C(N2)c2ccccc2C1=O (configuration not stated)	25µM*	-6%
CCOCCSc1nc2c(c(-c3cccs3)c1C#N)CC/C2=C/c1cccs1	16µM*	-5%
C/C(CC(=O)Nc1ccc(Cl)cc1Cl)=N\NC(N)=S	7.9µM*	10µM*
COCC(=O)Nc1nnc(Cc2ccc(OC)cc2)s1	-3%	2%
CCCCCCCCC[n+]1cccc2c3ccccc3ccc21	-2%	-9%
COC(=O)[C@@]1(C)C=C[C@@H](Cc2ccccc2)N1C(=O)c1ccccc1	-5%	-4%
Cc1ccc2nc(N/N=C\c3cccc(C)n3)cc(C)c2c1	-13%	-1%
CCOC(=O)CC(=O)CSc1nc(C)cc(C)c1C#N	4%	3%
[N-]=[N+]=CC(=O)CC[C@H](N)C(=O)O	-4%	1%
COc1ccc(-c2nnc(NC(=O)c3ccc(S(=O)(=O)N4CCc5ccccc5C4)cc3)o2)cc1	-10%	-1%
O=C(Nc1ccc2ccccc2c1)c1cn(-c2ccccc2)nc1-c1cccs1	20µM*	-1%
O=C(COC(=O)CSc1cc(Cl)ccc1Cl)Nc1ncc(C(F)(F)F)cc1Cl	-6%	-23%
O=C(Nc1ccc(N2CCCC2)cc1)c1cccc(F)c1	?	-14%
O=C1C2=C(Nc3ccccc3SC2c2ccc(Cl)c(Cl)c2)c2ccccc21 (configuration not stated)	10µM*	-2%
O=C(Nc1ccc(Br)cc1)c1nn(C23CC4CC(CC(C4)C2)C3)cc1Br	25µM*	0%
O=c1c2ccccc2[nH]c(=S)n1CCc1ccccc1	?	2%
COCCNC(=O)C(OC(=O)c1cccs1)c1ccccc1 (configuration not stated)	12%	8%
COc1cccc(C(=O)Nc2cc3cc(OC)ccc3oc2=O)c1	-1%	1%
SMILES	Cruzain inh noDet	Cruzain inh Det
COc1cccc2c1C(=O)c1c(O)c3c(c(O)c1C2=O)C[C@](O)(/C(C)=N\O)C[C@@H]3O[C@H]1C[C@H](N)[C@@H](O)[C@H](C)O1	-13%	-7%
Cc1ccc2[nH]c3c(c2c1)CC/C(=C/c1ccccc1)C3=O	13µM*	4%
O=C(N/N=C/C=C/c1ccccc1)c1ccccc1Br	0%	-3%
CCc1ccc(-c2c(C)sc(NC(=O)C3CCC3)c2C#N)cc1	16µM*	0%
Cc1cccc(S(=O)(=O)c2cn(Cc3ccc(F)cc3)c3cc(N4CCOCC4)c(F)cc3c2=O)c1	12%	-2%
O=C(O)[C@@H]1[C@@H](C(=O)Nc2ccccc2)[C@@H]2C=C[C@@H]1O2	13%	4%
O=Cc1cn(Cc2ccc([N+](=O)[O-])cc2)c2ccccc12	?	-7%
Cc1nc2cnc(Nc3ccccc3)nc2n(Cc2cccs2)c1=O	1%	1%
Cc1ccc(-c2nc3sccn3c2Nc2ccccc2C)cc1	25µM*	-13%
Cc1nc(C)c(CCNC(=O)c2ccccc2)s1	?	28µM*
Cc1ccc(C(=O)NCc2ccc(F)cc2)cc1NC(=O)c1nsc2ccccc12	?	-1%
CCc1ccc(C2=C(C)C(N3CCC(C(=O)NCc4ccc(C)o4)CC3)=NS2(=O)=O)cc1	-1%	-4%
COc1ccc(NC(=O)CSc2nnc(N)s2)cc1	-3%	0%
CCOC(=O)c1c(-c2ccccc2)oc2ccc(NS(=O)(=O)c3ccccc3)cc12	-26%	-7%
COc1ccc(-c2cc(C(=O)Nc3cccc(C(C)=O)c3)no2)cc1OC	-10%	-1%
O=c1oc(-c2ccccc2)nc2c1C1(CCCCC1)Cc1ccccc1-2	25µM*	-1%
Cc1ccc(C(=O)c2cnc3cc4c(cc3c2S(=O)(=O)c2ccccc2)OCCO4)cc1	?	-7%
O=C(NC(=S)Nc1nc(-c2ccc(Br)cc2)cs1)c1cccnc1	4µM*	4%
COC(=O)Nc1nnc(/C=C/c2ccc(OC)cc2)s1	-11%	4%
CC(=O)C1=C(C)NC(SCC(=O)c2ccc(Cl)cc2)=C(C#N)C1c1ccco1 (configuration not stated)	-30%	-9%
S=C(NC1CCCCC1)NC1CCCCC1	6%	3%
O=C(Nc1c(C(=O)Nc2cccc(F)c2)oc2ccccc12)c1cc2ccccc2o1	16µM*	-3%
CCCN[C@@H](C)C(=O)Nc1ccccc1C	-1%	-8%
COc1ccc(-c2oc3ncn4nc(-c5ccccc5O)nc4c3c2-c2ccc(OC)cc2)cc1	5%	1%
O=C(Nc1nc2c(s1)CCCC2)c1cc(-c2ccc3c(c2)OCO3)nc2ccccc12	5µM*	-4%
SMILES	Cruzain inh noDet	Cruzain inh Det
CCCn1c(SCC(=O)c2cc(C)n(-c3ccc4c(c3)OCO4)c2C)n[nH]c1=O	?	-6%
COc1ccccc1-c1nnc(NC(=O)C(C)SC2=NCCS2)s1 (configuration not stated)	16µM*	-5%
O=C1OC2(c3cc(Br)c(O)c(Br)c3Oc3c2cc(Br)c(O)c3Br)c2c(Cl)c(Cl)c(Cl)c(Cl)c21	?	16µM*
COc1ccc(OC)c(Nc2nc(-c3sc(NC(=O)c4ccccc4)nc3C)cs2)c1	?	6%
Oc1[nH]c(=S)sc1/C=C1\C(c2ccccc2)=Nc2ccccc21	25µM*	-9%
Cc1cccc(N2CCN(C(=O)Cc3c(C(=O)O)c(C)cn3C)CC2)c1C	-6%	1%
CO[C@]1(NC(=O)Cc2cccs2)C(=O)N2C(C(=O)O)=C(COC(N)=O)CS[C@H]21	-15%	-19%
COc1cc(OC)cc(C(=O)N/N=C/c2ccc(OC)c(COc3ccc(F)cc3)c2)c1	-23%	-6%
CCCCCn1c(CCNC(=O)c2cccs2)nc2ccccc21	13µM*	-22%
Cc1cc([N+](=O)[O-])cc(C)c1OCC(=O)N/N=C/c1ccc(OC(=O)c2ccccc2)cc1	13µM*	-4%
O=C(CCNC(=O)c1ccccc1)Oc1ccc([N+](=O)[O-])cc1	25µM*	-22%
COc1ccc(CN(Cc2ccco2)c2cnc(S(C)(=O)=O)nc2C(=O)Nc2ccc(C)cc2C)cc1	?	-4%
COc1ccc(-c2cnc(C)o2)cc1S(=O)(=O)Nc1ccc(NC(C)=O)cc1	-3%	-2%
CCC(=O)Nc1ccc2nc(SCCOc3ccc(C)cc3)sc2c1	-6%	-2%
Cc1onc(-c2c(Cl)cccc2Cl)c1C(=O)NC(=S)Nc1sc2c(c1C(N)=O)CCC(C)C2 (configuration not stated)	4µM*	3%
C=Cc1ccccn1	-10%	1%
Cc1ccc(C(=O)CC2(O)C(=O)N(CCc3ccccc3)c3ccc(Cl)cc32)cc1 (configuration not stated)	11%	-7%

Screens: PubChem, National Center for Advancing Translational Sciences (NCATS)
